Results on nine molecules are retold here after PubChem BioAssay.

Experiment [1] can be described thus: inhibitors of TNFa-induced NFkB p65 translocation, primary screen, imaging, HUVEC, MLSMR starter and 10KST1 sets (AID 438;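 active = inhibition above 20% together with a positive visual image hit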;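 also: compound added about 3h40 before a 20 min TNFalpha stimulation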;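 as to inhibition: signal is the nuclear over cytoplasmic p65 intensity ratio per well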). As to conditions: HUVEC TNFa-induced p65 nuclear translocation; cell count: measured here: nuclei count (cytotoxicity indicator), at 2.08 µM; inhibition: at 2 µM, stronger effect = higher value, 0% TNFa-plus-vehicle, 100% no-TNFa wells.
The nature of experiment [2]: inhibitors of mutant huntingtin aggregation, primary screen, imaging, exon1htt(103Q)mCFP cells, high-content imaging (AID 483).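 Also: compound exposure lasted 3 days before fixation.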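 As to nuclei count: percent of the per-plate median nuclei count of sample wells.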 As to conditions: exon1htt(103Q)mCFP cell line, aggregate imaging, at 2 µM; inhibition of aggregation: stronger effect = higher value; nuclei count: measured here: cell count, toxicity.
Experiment [3] is described as follows: inhibitors of E-selectin induction by TNFa, primary screen, imaging, HUVEC, immunofluorescence, MLSMR starter and 10KST1 sets (AID 487;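 active = visually confirmed hit in the image check and inhibition above 20%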;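 as to inhibition: signal is fraction of cell area covered by stained E-selectin grains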;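 as to nuclei count: 100% = median nuclei count of all wells on the same plate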). Conditions: HUVEC TNFalpha-induced E-selectin immunofluorescence imaging, at 2 µM; inhibition: stronger effect = higher value; nuclei count: measured here: cell number, toxicity.
Experiment [4] concerns the target Voltage-gated potassium channel subunit beta-2 (Rattus norvegicus) (UniProt P62483). The experiment can be described thus: KvBeta enzyme negative modulators, primary screen, biochemical, NADPH fluorescence (AID 622;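 active = fluorescence slope higher than the sample average by over 3 SD, cut at about -0.22 in these data, passing the limit was not always enough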;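 also: slope of raw intensity against log time taken from 70 to 1610 s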). As to conditions: recombinant KvBeta, 4-cyanobenzaldehyde reduction, at 10 µM, stronger effect = higher value.
Experiment [5] shares this target. The experiment can be described thus: KvBeta positive modulators, primary screen, biochemical, NADPH fluorescence (AID 623;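 active = NADPH fluorescence slope more negative than the mean of all samples by about 3 SD, 99.7% confidence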;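 also: fluorescence intensity change per second fitted from 20 to 320 s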). As to conditions: Recombinant KvBeta, NADPH fluorescence decrease slope, 10 min; at 10 µM; stronger effect = lower value.
Experiment [6] deals with Alpha-2C adrenergic receptor (Homo sapiens) (UniProt P18825). The experiment can be described thus: modulators of alpha2C/GIRK thallium flux, primary screen, cell-based, HEK293 alpha2C/GIRK1/2 (AID 624;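 active = fluorescence slope after compound addition differing from the mean of all screened samples at 99.7% confidence, in either direction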;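 also: slope of fluorescence ratio to pre-addition baseline per second over 15 to 24 s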). Conditions: thallium flux BTC fluorescence, at 10 µM, actives lie on both sides.
Sequence of Alpha-2C adrenergic receptor (Homo sapiens) (P18825 whole entry, looked up): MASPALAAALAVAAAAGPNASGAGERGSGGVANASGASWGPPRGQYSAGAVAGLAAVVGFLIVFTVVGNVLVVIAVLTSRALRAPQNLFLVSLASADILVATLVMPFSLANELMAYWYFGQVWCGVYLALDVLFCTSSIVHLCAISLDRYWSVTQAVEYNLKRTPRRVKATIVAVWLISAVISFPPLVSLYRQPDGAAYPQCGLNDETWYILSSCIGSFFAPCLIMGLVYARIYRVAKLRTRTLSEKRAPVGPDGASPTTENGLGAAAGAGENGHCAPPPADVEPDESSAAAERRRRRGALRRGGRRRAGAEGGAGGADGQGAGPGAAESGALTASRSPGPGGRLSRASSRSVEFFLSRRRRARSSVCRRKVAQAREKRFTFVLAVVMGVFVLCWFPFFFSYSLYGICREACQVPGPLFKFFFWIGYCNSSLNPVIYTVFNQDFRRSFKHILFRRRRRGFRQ
A short description of experiment [7]: inhibitors of Sendai virus-induced IRF3 signaling, primary screen, TLR/RLR signaling modifier project, cell-based, Sendai virus stimulus, luciferase, 10K MLSCN set (AID 602276;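 active = inhibition at or above 50% at 10 µM; inactive = inhibition below 50%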;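 also: firefly luciferase from ISG56 promoter only with Renilla not read in this screen; 0% = Sendai virus plus DMSO and 100% = medium plus DMSO without virus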). Conditions: HEK293 RL24 IRF3 luciferase reporter, at 10 µM, stronger effect = higher value. A general note: In a reporter assay the amount or activity of a reporter protein is the signal.
A short description of experiment [8]: inhibitors of poly I:C-induced TLR3 signaling, primary screen, cell-based, poly I:C stimulus, luciferase, 10K MLSCN set (AID 602277;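 active = inhibition of the reporter signal at or above 50%; inactive = inhibition below 50%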). As to conditions: HEK293-TLR3 RL24 IRF3 luciferase reporter, at 10 µM, stronger effect = higher value.

SMILES strings stand for the structures. Activity calls are given as the source filed them.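 The calls were made as follows, unless noted: active = visual image review flags a hit and inhibition of aggregation exceeds 20%; inconclusive = visual hit but inhibition at or below 20%; inactive = no hit on visual image review.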

Sequence of Voltage-gated potassium channel subunit beta-2 (Rattus norvegicus) (P62483 whole entry, looked up): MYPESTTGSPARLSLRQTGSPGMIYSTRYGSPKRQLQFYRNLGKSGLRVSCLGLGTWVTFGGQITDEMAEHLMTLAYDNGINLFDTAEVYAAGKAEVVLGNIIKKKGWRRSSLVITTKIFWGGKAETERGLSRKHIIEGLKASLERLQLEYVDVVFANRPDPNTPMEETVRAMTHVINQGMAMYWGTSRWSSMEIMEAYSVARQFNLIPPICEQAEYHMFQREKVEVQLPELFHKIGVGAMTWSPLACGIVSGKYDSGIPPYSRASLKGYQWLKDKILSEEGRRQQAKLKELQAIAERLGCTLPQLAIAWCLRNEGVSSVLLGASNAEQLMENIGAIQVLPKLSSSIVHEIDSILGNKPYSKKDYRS

Broadly, the inhibition is the relative decrease from the control value, in per cent. Regarding `CCN1CCN(c2nc(C)nc3c2sc(=S)n3C)CC1`, the cell count in experiment [1] was determined as 640. Further, the inhibition in experiment [1] was -4.8% (inactive); in experiment [3], -24.6% (inactive); in experiment [7] it was -3.52% (inactive); in experiment [8] it was 18% (inactive). The inhibition of aggregation in experiment [2] was 7.2% (inactive). Further, the nuclei count in experiment [2] was determined as 82.9%; in experiment [3], 109%. Also, the fluorescence slope in experiment [4] is -0.587 (inactive). Besides, the NADPH fluorescence slope in experiment [5] was -2.8e-05 (inactive). In addition, in experiment [6], the slope is 0.00433 (inactive).
Turning to `Cc1cc(C)nc(N2CCC(C(=O)Nc3ccc4c(c3)CCC4)CC2)n1`, the cell count in experiment [1] turned out to be 338. The inhibition is 6.3% (inactive) in experiment [1], -103% (inactive) in experiment [3], 5.67% (inactive) in experiment [7] and 24.8% (inactive) in experiment [8]. In experiment [2], the inhibition of aggregation was 17.6% (inactive). For the same molecule, the nuclei count in experiment [2] was found to be 92%; in experiment [3] it was 120%. Further, the fluorescence slope in experiment [4] was -0.405 (inactive). In addition, the NADPH fluorescence slope in experiment [5] is -6.3e-05 (inactive). For the same molecule, the slope in experiment [6] was 0.00372 (inactive).
Take `O=C(CSc1nc2ccccc2[nH]1)c1ccc2c(c1)OCO2`: the cell count in experiment [1] amounted to 673. Further, the inhibition was 2.4% (inactive) in experiment [1], -2.6% (inactive) in experiment [3], 18.8% (inactive) in experiment [7] and -39.5% (inactive) in experiment [8]. Moreover, the inhibition of aggregation in experiment [2] was -4% (inactive). Moreover, the nuclei count in experiment [2] came out at 102%; in experiment [3], 100%. Moreover, the fluorescence slope in experiment [4] is -0.471 (inactive). Further, in experiment [5], the NADPH fluorescence slope was -1.2e-05 (inactive). In addition, the slope in experiment [6] was 0.00599 (inactive).
Turning to `CC1Cc2ccccc2N1C(=O)c1cccnc1` (centres undefined), the cell count in experiment [1] worked out at 254. Also, the inhibition in experiment [1] was -1% (inactive); in experiment [3] it was -64.3% (inactive); in experiment [7] it was 14.1% (inactive); in experiment [8], 25.5% (inactive). Further, the inhibition of aggregation in experiment [2] was -30.3% (inactive). The nuclei count is 106% in experiment [2] and 103% in experiment [3]. Moreover, in experiment [4], the fluorescence slope was -0.422 (inactive). For the same molecule, in experiment [5], the NADPH fluorescence slope is -8.5e-05 (inactive). The slope in experiment [6] is 0.00616 (inactive).
In the case of `O=C(CCSc1ccccc1)Nc1ccc(S(=O)(=O)N2CCOCC2)cc1`, the cell count in experiment [1] was determined as 381. In addition, the inhibition in experiment [1] is 5.2% (inactive); in experiment [3], -102% (inactive); in experiment [7], 18.1% (inactive); in experiment [8], 11.6% (inactive). The inhibition of aggregation in experiment [2] was 8.5% (inactive). The values for the nuclei count in experiment [2] and in experiment [3] were 105% and 109%, respectively. Further, the fluorescence slope in experiment [4] was -0.53 (inactive). Also, in experiment [5], the NADPH fluorescence slope is -5.2e-06 (inactive). The slope in experiment [6] was 0.00555 (inactive).
With `Cc1ccc2c(c1)-c1c(cnn1CC(=O)NC(C)CCc1ccco1)CO2` (centres undefined), in experiment [1], the cell count came out at 799. Moreover, the inhibition is 4.6% (inactive) in experiment [1], -62.3% (inactive) in experiment [3], 11.5% (inactive) in experiment [7] and 29.3% (inactive) in experiment [8]. Further, in experiment [2], the inhibition of aggregation is -8% (inactive). Moreover, the nuclei count amounted to 119% in experiment [2] and 125% in experiment [3]. Further, the fluorescence slope in experiment [4] is -0.577 (inactive). The NADPH fluorescence slope in experiment [5] was -2e-05 (inactive). Further, in experiment [6], the slope was 0.00658 (inactive).
Consider `O=C(NCc1ccc2c(c1)OCO2)C1CCCN(S(=O)(=O)c2cccc3cccnc23)C1` (centres undefined), for which the cell count in experiment [1] was determined as 741. Moreover, the inhibition in experiment [1] was -8% (inactive); in experiment [3], -40.6% (inactive); in experiment [7], 15.2% (inactive); in experiment [8], 40.4% (inactive). In addition, the inhibition of aggregation in experiment [2] was 20.4% (inactive). For the same molecule, the nuclei count was found to be 125% in experiment [2] and 104% in experiment [3]. Moreover, the fluorescence slope in experiment [4] is -0.527 (inactive). The NADPH fluorescence slope in experiment [5] was -6.1e-05 (inactive). In addition, in experiment [6], the slope is 0.00698 (inactive).
In the case of `Cc1c(NC(=O)C(C)Oc2ncnc3ccccc23)c(=O)n(-c2ccccc2)n1C` (centres undefined), in experiment [1], the cell count was 547. Besides, the inhibition was -1.7% (inactive) in experiment [1], -5.8% (inactive) in experiment [3], -7.59% (inactive) in experiment [7] and 19.3% (inactive) in experiment [8]. In addition, the inhibition of aggregation in experiment [2] is -8.5% (inactive). Also, the nuclei count in experiment [2] amounted to 78%; in experiment [3] it was 111%. Moreover, the fluorescence slope in experiment [4] was -0.506 (inactive). The NADPH fluorescence slope in experiment [5] was -5e-05 (inactive). For the same molecule, the slope in experiment [6] is 0.00757 (inactive).
Consider `Cc1sc2nc(SCc3nc4ccccc4[nH]3)n(Cc3ccco3)c(=O)c2c1C`, for which the cell count in experiment [1] was found to be 585. In addition, the inhibition is -2.2% (inactive) in experiment [1], 8.2% (inactive) in experiment [3], 0.73% (inactive) in experiment [7] and -54.9% (inactive) in experiment [8]. Moreover, the inhibition of aggregation in experiment [2] was 17.5% (inactive). Further, the results for the nuclei count in experiment [2] and in experiment [3] were 91.4% and 97.3%, respectively. Further, in experiment [4], the fluorescence slope is -0.59 (inactive). Moreover, the NADPH fluorescence slope in experiment [5] was -2e-05 (inactive). Also, the slope in experiment [6] is 0.00556 (inactive).
